# From PubChem BioAssay
# Rv3671c protease – Rv3671c (M. tuberculosis) protease inhibition. AID 2606. 320,000 compounds, 0.048% hits. inhibition, % at 5.96 µM; in the data active means inhibition above about 38%;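 further: extracellular domain of Rv3671c used as enzyme; 0% = enzyme with DMSO and 100% = no enzyme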
# GDH-TPI inh – GDH-TPI coupled enzyme inhibition counter-screen. GDH-TPI coupled enzyme counterscreen, NADH absorbance. inhibition, % at 4.8 µM. 360,000 compounds, 1.2% hits. AID 588335; in the data active means inhibition above about 30%;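 further: 0% = DMSO wells and 100% = wells lacking the enzyme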
# Mtb FBA inh – Mtb fructose-bisphosphate aldolase inhibition; P9WQA3; purified M. tuberculosis FBA, fluorescence read-out; inhibition, % at 1 µM; 360,000 compounds, 2.3% hits; AID 588726; in the data active means inhibition above about 27%;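 further: 0% = vehicle and 100% = reference inhibitor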
# Target sequence (P9WQA3 whole entry, looked up): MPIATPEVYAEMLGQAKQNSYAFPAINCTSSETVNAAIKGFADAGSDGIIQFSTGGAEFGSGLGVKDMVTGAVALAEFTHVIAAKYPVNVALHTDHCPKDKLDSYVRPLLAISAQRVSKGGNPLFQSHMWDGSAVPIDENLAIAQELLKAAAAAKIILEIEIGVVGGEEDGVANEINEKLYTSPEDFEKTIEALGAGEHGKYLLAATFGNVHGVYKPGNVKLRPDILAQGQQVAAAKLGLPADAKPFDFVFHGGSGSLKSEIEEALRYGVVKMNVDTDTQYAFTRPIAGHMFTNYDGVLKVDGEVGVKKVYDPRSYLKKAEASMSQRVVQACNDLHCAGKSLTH
# Mtb UGM inh – blocks M. tuberculosis UGM enzyme | P9WIQ1 | purified UGM, fluorescence polarization probe displacement | inhibition, % at 10 µM | 320,000 compounds, 0.06% hits | AID 504406; in the data active means inhibition above about 10%, passing the limit was not always enough
# The depositor's hits bear a star; . = no result shown; + = active, no number. Hits are enriched below; roughly 3.5% of the tested compounds scored in any of these assays.
SMILES,Rv3671c protease,GDH-TPI inh,Mtb FBA inh,Mtb UGM inh
COc1ccc(CCN(C)C(=O)C(CCSC)NC(=O)c2ccco2)cc1OC (centres undefined),1.0,2.1,0.9,-0.4
COc1cc(C2Nc3ccc4ccccc4c3C3=C2C(=O)CC(C)(C)C3)ccc1OC(C)C(=O)O (centres undefined),5.6,4.3,183.2*,-1.6
O=S(=O)(c1c(F)cccc1F)N1CCCC2CCCCC21 (centres undefined),-2.2,-3.0,-2.6,1.9
CCN1C(=O)C(O)(CC(=O)/C=C/C=C/c2ccccc2)c2ccccc21 (centres undefined),-10.2,41.0*,-0.5,-4.0
CCC1S/C(=N/N=C/c2ccco2)N(Cc2ccc(F)cc2)C1=O (centres undefined),2.5,33.8*,-1.1,1.7
CCN(c1ccc(C)cc1C)S(=O)(=O)c1nnc(NC(=O)c2ccco2)s1,-12.5,26.9,7.2,-2.0
CC1(C)OC(=O)C(=NNc2ccccc2C(=O)O)C(=O)O1,7.2,49.4*,-4.2,-1.7
Cc1c(C)c2c(OCC(=O)O)cc3c(c2oc1=O)CCC(C)(C)O3,-2.3,9.5,+,0.8
CNc1nc(N)c([N+](=O)[O-])c(NCc2ccccc2)n1,4.7,42.0*,-1.8,1.9
Cc1cc(=O)oc2c(C)c(OC(=O)c3ccco3)ccc12,2.3,-4.8,5.5,-0.2
COc1ccc(NC(=S)N(C(C)C)C2CCN(C(C)C)CC2)cc1Cl,4.2,.,.,0.7
CCN(C(=O)COC(=O)/C(C#N)=C/c1cc(C)n(CCOC)c1C)c1c(N)n(Cc2ccccc2)c(=O)[nH]c1=O,.,36.8*,4.7,.
Cc1oc2ccc(OC(=O)N(C)C)cc2c1C(=O)OC(C)C,0.4,2.9,3.1,-0.8
Cc1cccc(Nc2nc(N)c([N+](=O)[O-])c(N3CCN(C)CC3)n2)c1,1.2,33.3*,-2.2,-0.6
Cc1ccc2c(c1)CO[C@]21O[C@H](CCO)C[C@H](O)[C@H]1O,.,17.5,3.5,.
CS(=O)(=O)c1nc(-c2ccco2)cc(C(F)(F)F)n1,-2.2,.,.,6.5
CCn1nc(C)c(CNC(=O)c2ccc(OC3CCN(Cc4ccccn4)CC3)cc2)c1C,.,-3.4,-1.5,2.4
O=C(O)c1cc2ccc3ccccc3c2oc1=O,-1.0,10.2,196.2*,-1.6
COc1ccc(C(=O)c2cnc(/N=C/N(C)C)s2)cc1,-16.1,32.9*,2.2,2.5
CN(C)c1ccc(/C=[N+](\[O-])C2N(c3ccccc3)C(=S)SC2(C)C)cc1 (centres undefined),-6.2,33.3*,-3.2,2.4
COc1ccc(CNC(=O)COC(=O)c2cc3ccccc3o2)cc1,.,-3.1,1.6,.
CCOC(=O)c1ccc2nc(C(F)(F)F)[nH]c(=O)c2c1,-0.7,4.8,42.0*,3.1
Cc1ccc(-n2cccc2/C=C2/C(=N)N3C(=NC2=O)SN=C3S(C)(=O)=O)cc1Cl,-37.2,13.7,0.1,-0.3
N#Cc1c(-c2ccco2)cc(-c2ccccn2)nc1N,-6.8,14.9,193.8*,-0.3
COc1cc(C=Cc2nnc3c4ccccc4cnn23)cc(OC)c1OC,.,54.7*,-0.5,.
SMILES,Rv3671c protease,GDH-TPI inh,Mtb FBA inh,Mtb UGM inh
CCN1c2ccccc2-c2nc3ccccc3n2C1c1ccco1 (centres undefined),-7.5,8.7,+,0.7
COc1ccc(S(=O)(=O)N2CCCOC2CNC(=O)C(=O)NCc2ccccc2F)cc1C (centres undefined),0.2,-2.2,3.5,-2.0
COC(=O)c1ccc2c(C)c(C3(O)CCCCC3)[nH]c2c1,-3.6,16.8,+,-3.2
Cc1cccc(NC(=O)C2CC(=O)N/C(=N/N=C/c3ccco3)S2)c1 (centres undefined),-30.5,57.0*,-1.7,2.2
CCn1cc(/C=C(\NC(=O)c2ccccc2)C(=O)NCCN2CCOCC2)c2ccccc21,.,47.8*,-4.0,.
CCOc1ccc2ccc(OCC)c(/C=N/n3cnnc3)c2c1,0.8,0.8,1.1,1.4
Cc1ccc(-c2ccc(/C=N/NC(=O)CN3CCCC3)o2)cc1Cl,-8.0,24.4,1.2,0.4
O=[N+]([O-])c1ccccc1S(=O)(=O)Nc1cccc(-c2ccc(N3CCOCC3)nn2)c1,-2.5,9.1,0.1,.
CC(=O)C1=C(O)C(=O)N(c2ccc(S(=O)(=O)Nc3nccs3)cc2)C1c1ccc(F)cc1 (centres undefined),7.4,32.1*,-1.9,0.6
COc1ccc(Oc2c(OC)cc(NCc3ccc(CN)cc3)c3ncccc23)cc1,.,8.8,-0.1,.
CCCCn1c(N)c(N(CC(C)C)C(=O)CSc2nnc(C)n2-c2ccccc2)c(=O)[nH]c1=O,.,-3.5,1.1,.
CCOC(=O)c1c[nH]n(-c2ccccc2)c1=O,-8.8,-5.2,2.1,2.2
Cc1csc(CNc2ncnc3ccc(-c4cccc(Cl)c4)cc23)c1,-87.2,10.9,7.3,2.4
CCN(CC)S(=O)(=O)c1ccc(N/N=C(\C)c2ccncc2)nc1,-10.2,37.9*,-3.5,-0.3
